Where “and” joins values, the source holds several entries; their conditions need not be identical. Identical values can stand only once. Out of some 5,500 compounds screened, about 2,000 (36%) were called active. Not shown: some 18% with an inconclusive outcome. No stated cut-off is given here; in the data, active means normalized growth mostly below about 0.91 (no sharp cut-off); inconclusive means no clear call, values can overlap the other calls; inactive means mostly above about 0.92. The list shows a part of the results. Where a SMILES comes first, the peptide text is derived from it. Bridges are numbered along the chain shown (N, C = ends). [ ]: non-standard residue; d: D form. The star is where a group is joined. Octanoyl(6-Me) = CCC(C)CCCCC(=O)*; Dab = NCC[CH](N)C(=O)O
Experiment: chemical genetic growth profiling, strain panel (AID 1159580);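 further: tested at 20 µM; growth read once vehicle control cultures reached saturation at 30 °C; 1 = growth at the plate median or of vehicle wells; lower values mean less growth of the strain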
Details: S. cerevisiae deletion strains, growth OD

Measured: normalized growth

CCC(C)CCCCC(=O)NC(CCN)C(=O)NC(C(=O)NC(CCN)C(=O)NC1CCNC(=O)C(C(C)O)NC(=O)C(CCN)NC(=O)C(CCN)NC(=O)C(CC(C)C)NC(=O)C(Cc2ccccc2)NC(=O)C(CCN)NC1=O)C(C)O (configuration not stated) ({Octanoyl(6-Me)}-[Dab]T[Dab][Dab][Dab]FL[Dab][Dab]T; lactam 4-C; configuration not given here)
inactive: locus YAL013W, strain DEP1, hits give low values 1 | locus YAL021C, strain ccr4, hits give low values 0.95 | locus YAL026C, strain drs2, hits give low values 0.934 | locus YAL030W, strain snc1, hits give low values 0.99 | locus YBL061C, strain skt5, hits give low values 0.99 | locus YBR009C, strain hhf1, hits give low values 0.98 | locus YBR021W, strain FUR4, hits give low values 0.996 | locus YBR023C, strain chs3, hits give low values 0.99 | locus YBR171W, strain sec66, hits give low values 1 | locus YBR229C, strain ROT2, hits give low values 1 | locus YBR231C, strain swc5, hits give low values 1 | locus YBR279W, strain paf1, hits give low values 0.99 | locus YCL011C, strain gbp2, hits give low values 0.995 | locus YCL016C, strain dcc1, hits give low values 0.975 | locus YCL029C, strain bik1, hits give low values 1.02 | locus YCL061C, strain MRC1, hits give low values 0.959 | locus YCL069W, strain vba3, hits give low values 0.999 | locus YCR088W, strain abp1, hits give low values 0.997 | locus YDL005C, strain med2, hits give low values 0.99 | locus YDL035C, strain GPR1, hits give low values 0.973 | locus YDL040C, strain nat1, hits give low values 1 | locus YDL074C, strain BRE1, hits give low values 1.01 | locus YDL101C, strain DUN1, hits give low values 1.02 | locus YDL134C, strain PPH21, hits give low values 0.997 | locus YDL185W, strain tfp1, hits give low values 1 | locus YDL192W, strain arf1, hits give low values 0.991 | locus YDR001C, strain nth1, hits give low values 1.01 | locus YDR069C, strain doa4, hits give low values 0.989 | locus YDR101C, strain arx1, hits give low values 1.01 | locus YDR137W, strain rgp1, hits give low values 1.08 | locus YDR150W, strain NUM1, hits give low values 0.995 | locus YDR159W, strain sac3, hits give low values 0.985 | locus YDR162C, strain NBP2, hits give low values 0.99 | locus YDR195W, strain ref2 0.953 | locus YDR297W, strain sur2, hits give low values 0.994 | locus YDR318W, strain mcm21, hits give low values 1.01 | locus YDR334W, strain swr1, hits give low values 1 | locus YDR335W, strain msn5, hits give low values 0.998 | locus YDR388W, hits give low values 1.01 | locus YDR392W, strain spt3, hits give low values 0.802 | locus YDR502C, strain sam2, hits give low values 0.997 | locus YEL003W, strain gim4, hits give low values 0.997 | locus YEL037C, strain rad23, hits give low values 1 | locus YEL061C, strain CIN8 (second series), hits give low values 1 | locus YEL061C, strain CIN8, hits give low values 0.998 | locus YER015W, strain faa2, hits give low values 0.992 | locus YER016W, strain bim1, hits give low values 1 | locus YER110C, hits give low values 1.02 | locus YER111C, strain swi4, hits give low values 1 | locus YER155C, strain BEM2 (second series), hits give low values 0.91 | locus YER155C, strain BEM2, hits give low values 1.02 | locus YER167W, strain BCK2, hits give low values 0.996 | locus YFR010W, strain ubp6, hits give low values 0.999 | locus YGL078C, strain dbp3, hits give low values 0.993 | locus YGL086W, strain mad1, hits give low values 0.989 | locus YGL167C, strain pmr1, hits give low values 0.978 | locus YGL173C, strain kem1, hits give low values 0.99 | locus YGL227W, strain vid30, hits give low values 1.01 | locus YGL240W, strain doc1, hits give low values 0.986 | locus YGL248W, strain PDE1, hits give low values 1.01 | locus YGL253W, strain hxk2, hits give low values 1.01 | locus YGR078C, strain PAC10, hits give low values 1.02 | locus YGR135W, strain pre9, hits give low values 0.998 | locus YGR229C, strain SMI1, hits give low values 0.976 | locus YGR252W, strain gcn5, hits give low values 0.937 | locus YHR013C, strain ard1, hits give low values 0.901 | locus YHR027C, strain rpn1, hits give low values 0.989 | locus YHR030C, strain SLT2, hits give low values 1 and 0.991 | locus YHR079C, strain IRE1 (second series), hits give low values 1.01 | locus YHR079C, strain IRE1, hits give low values 0.995 | locus YHR094C, strain hxt1, hits give low values 1.01 | locus YHR129C, strain ARP1, hits give low values 1.01 | locus YHR142W, strain chs7, hits give low values 1.01 | locus YHR200W, strain rpn10, hits give low values 0.996 | locus YIL066C, strain RNR3, hits give low values 0.984 | locus YIL073C, strain SPO22, hits give low values 1.02 | locus YIL125W, strain kgd1, hits give low values 0.994 | locus YIR030C, strain dcg1, hits give low values 1.01 | locus YJL092W, strain hpr5, hits give low values 1 | locus YJL095W, strain BCK1 (second series), hits give low values 1.01 | locus YJL095W, strain BCK1, hits give low values 1.02 and 1 | locus YJL115W, strain asf1, hits give low values 0.977 | locus YJL129C, strain trk1, hits give low values 1.09 | locus YJL134W, strain LCB3, hits give low values 1 | locus YJL154C, strain vps35, hits give low values 1.01 | locus YJL164C, strain tpk1, hits give low values 0.98 | locus YJL166W, strain qcr8, hits give low values 0.981 | locus YJL168C, strain set2, hits give low values 1.01 | locus YJL187C, strain SWE1 (second series), hits give low values 1.02 | locus YJL187C, strain SWE1, hits give low values 0.998 | locus YJR043C, strain POL32, hits give low values 1.02 | locus YJR066W, strain TOR1, hits give low values 0.97

— PubChem BioAssay AID1159580 (chemical genetic matrix, 2015)
